Assay results from PubChem BioAssay (Tox21).
Inconclusive results are not listed. Entries that show only a call come without a potency. Values without a mark were called inactive. Calls of active or inactive are those of the source. Calls follow the shape of the dose curve; as a rule, active = well fitted cell-killing curve with a large enough effect in the repeat runs; inconclusive = weak or mixed curves, or effect the other way; inactive = no such curve, though single readings can be large or run the other way.

Experiment: qHTS assay to identify small molecule antagonists of the progesterone receptor (PR) signaling pathway - cell viability counter screen (AID 1346798); also: nearly all actives have a fitted effect of over 50% in size
Details: PR-UAS-bla HEK293T viability, CellTiter-Glo luminescence, 16 h; series mostly up to 92.4 µM; activity change, negative = cytotoxicity: at the top concentration
Text: National Center for Advancing Translational Sciences [NCATS]
NIH Chemical Genomics Center [NCGC]
U.S. Environmental Protection Agency [EPA]
National Institutes of Environmental Health Sciences [NIEHS]
National Toxicology Program [NTP]
U.S. Food and Drug Administration [FDA]
Progesterone receptor (PR), a nuclear hormone receptor, plays an important role in development, metabolic homeostasis and reproduction. It is activated by the steroid hormone progesterone. Endocrine disrupting chemicals (EDCs) and their interactions with steroid hormone receptors like PR causes disruption of normal endocrine function. To identify the compounds that inhibit PR signaling, a PR-UAS-bla GripTite cell line i.e. PR-UAS-bla HEK293T (Invitrogen, Carlsbad, CA, USA) containing a beta-lactamase reporter gene under the control of an UAS response element was used to screen Tox21 10K compound library. The cytotoxicity of the Tox21 compound library against the PR-bla cell line was tested in parallel by measuring the cell viability using CellTiter-Glo assay in the same wells.
Tox21 Assay Protocol Summary:
PR-UAS-bla HEK293T cells were dispensed at 3,000 cells/4 uL of assay medium containing 2% charcoal stripped FBS per well into black wall/clear-bottom 1536-well plates using a Multidrop Combi (ThermoFisher Scientific, Waltham, MA) dispenser. After the assay plates were incubated at a 37C and 5% CO2 for 4 hr, 23 nL of compounds dissolved in DMSO, positive controls or DMSO only was transferred to the assay plate by a Pintool station (Kalypsys, San Diego, CA), followed by addition of 1 uL of R5020 in assay medium using a Flying Reagent Dispenser (FRD, Aurora Discovery, San Diego, CA). The plates were incubated at 37C and 5% CO2 for 16 hr. Then 1 uL of LiveBLAzer B/G FRET substrate was added using a Flying Reagent Dispenser, the plates were incubated at room temperature for 2 hours, and fluorescence intensity was measured by an Envision plate reader (PerkinElmer, Shelton, CT). For cell viability readout that measures cytotoxicity, 4 uL/well of CellTiter-Glo reagent was added into the assay plates using a FRD. After 30 min incubation at room temperature, the luminescence intensity in the plates was measured using a ViewLux (PerkinElmer) plate reader.

SMILES	Potency	activity change, negative = cytotoxicity
O=[N+]([O-])c1ccc([As](=O)(O)O)cc1	inactive	
COCCl		29.3% [at 42.5 µM]
CCOP(=S)(OCC)Oc1cnc2ccccc2n1	inactive	
C=CCO	inactive	
Nc1ccccc1C(=O)O	inactive	
Nc1ccc(Oc2ccc(N)cc2)cc1	inactive	
C=CC(N)=O	inactive	
CCOC(=O)c1ccccc1C(=O)OCC	inactive	
COC(=O)NS(=O)(=O)c1ccc(N)cc1	inactive	
CCc1cccc(C)c1N(C(=O)CCl)C(C)COC (stereo not given)	inactive	
O=NN1CCCCCCC1	inactive	
c1ccc(-c2ccccc2)cc1		25.4%
CN1C(=O)CN=C(c2ccccc2)c2cc(Cl)ccc21		16.8% [at 42.5 µM]
CCN(CC)c1ccccc1	inactive	
BrCCBr	inactive	
COc1ccc2c3c1O[C@H]1[C@@H](O)C=C[C@H]4[C@@H](C2)N(C)CC[C@@]341		9.41%
O=S(=O)(c1ccc(O)cc1)c1ccc(O)cc1		17.4%
CCOP(OCC)OCC	inactive	
Cc1ccccc1O	inactive	
NCC(O)c1ccc(O)cc1 (stereo not given)		2.7% [at 42.5 µM]

SMILES	Potency	activity change, negative = cytotoxicity
CC1C=[C-]C=C1.[C-]#[O+].[C-]#[O+].[C-]#[O+].[Mn]	inactive	
CN(C)[C@@H]1C(=O)C(C(N)=O)=C(O)[C@@]2(O)C(=O)C3=C(O)c4c(O)cccc4[C@@](C)(O)[C@H]3C[C@@H]12	inactive	
O=c1[nH]c2ccccc2c(=O)o1		4.47%
CC(C)OC(=O)Nc1ccccc1	inactive	
CC(C)C#N	inactive	
Oc1ccccc1Cl	inactive	
C1CN2CCN1CC2	inactive	
NCCc1ccc(O)cc1		0.0188% [at 42.5 µM]
CCNc1nc(NC(C)C)nc(SC)n1	inactive	
CCCN(CCC)c1c([N+](=O)[O-])cc(C(F)(F)F)cc1[N+](=O)[O-]	inactive	
CC(C)(C)OOC(C)(C)C	inactive	
OC(O)C(Cl)(Cl)Cl		1.16% [at 42.5 µM]
CC(C#N)CCC#N (stereo not given)	inactive	
CCCCN(CC)C(=O)SCCC	inactive	
O=[N+]([O-])c1ccccc1	inactive	
CCOP(=S)(OCC)SCCSCC	inactive	
CCCCOC(=O)c1ccccc1C(=O)OCCCC	inactive	
c1ccc2c(c1)oc1ccccc12	inactive	
CN(N=O)c1ccccc1	inactive	
[O-][Cl+2]([O-])O	inactive	
